Measurements published in PubChem BioAssay (NCATS).
Results filed as inconclusive are left out. Values without a mark were called inactive. The call rests on the fitted dose curve; in most records, active means well fitted inhibition curve with a large enough effect; inconclusive means small, poorly fitted or top-dose-only effect; inactive means flat fitted curve, though single readings scatter.

molecular target: Calcium and integrin-binding protein 1 (Homo sapiens) (UniProt Q99828); assay: Primary qHTS for Identification of Calcium Integrin Binding Protein 1 (CIB1) Competitor (AID 1508620); conditions: CIB1-GST / FITC-alphaIIb peptide fluorescence polarization; series mostly up to 114 µM; activity change, negative = inhibition: at the top concentration; further: top concentration of the series differs between compounds
Method in brief: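 Fluorescence polarization competition: GST-tagged CIB1 (1 uM final) preincubated with compound 15 min at room temperature, then FITC-labelled alphaIIb peptide (100 nM final) added. After 15 min at room temperature, polarization read at Ex 480/Em 540.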
On the % scale 0 is the no-effect control and ±100 the full control effect.

Calcium and integrin-binding protein 1 (Homo sapiens), sequence (Q99828 whole entry, looked up): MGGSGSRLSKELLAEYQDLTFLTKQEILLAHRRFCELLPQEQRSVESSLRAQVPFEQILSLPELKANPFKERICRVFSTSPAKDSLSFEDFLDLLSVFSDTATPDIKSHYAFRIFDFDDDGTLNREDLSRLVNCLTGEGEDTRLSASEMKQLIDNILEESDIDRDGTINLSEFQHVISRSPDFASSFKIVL

Going from CC(=O)c1ccc(N2CCN(S(=O)(=O)c3ccc4c(c3)CCC(=O)N4)CC2)cc1 to COc1ccc(S(=O)(=O)N2CCN(S(=O)(=O)c3ccc(OC)cc3)CC2)cc1, the “activity change, negative = inhibition” value falls from 15% to -0.0373%.

First: CCc1ccccc1C(=O)N1CCc2cc(-c3nc(NC(=O)Cc4ccc5c(c4)OCO5)sc3C)ccc21
Second: CN(CC(=O)O)c1ncnc2ccc(-c3ccc4c(c3)OCO4)cc12
The “activity change, negative = inhibition” value of the first is higher: 0.376% for the first, -6.89% for the second.

First: CSc1ccccc1-c1ncc(C)c(NCc2ccc(-c3cccnc3)cc2)n1
Second: CC(C)c1ccccc1-c1ncc(N(C)C)c(NCc2ccc(-c3cccnc3)cc2)n1
The “activity change, negative = inhibition” value of the first is lower: -0.187% for the first, 0.002% for the second.

First: Cc1ccc(CNc2ccc(N3CCN(C)CC3=O)cc2)cc1
Second: Cc1ccc(NS(=O)(=O)c2ccc(N3CCCC3=O)cc2)cc1C
The “activity change, negative = inhibition” value of the first is lower: -1.44% for the first, 4.41% for the second.

Compared with CC(C)(C)N=Cc1c(-c2ccccc2)no[n+]1[O-], O=c1c2ccccc2nc2sc(Nc3ccc(Br)cc3)nn12 is lower in “activity change, negative = inhibition” value: 0.344% for the first, -0.29% for the second.

Compared with CC(=O)C1CCN(c2ncc(-c3cccc(N(C)C)c3)s2)CC1, Cc1cc2c(s1)c1cnn(Cc3ccccc3Cl)c(=O)c1n2C is higher in “activity change, negative = inhibition” value: -3.96% for the first, 4.23% for the second.

Compared with Fc1cccc(CSc2nc3ncc(Br)cc3[nH]2)c1, Cn1nnnc1Sc1ncnc2scc(-c3cccc(S(C)(=O)=O)c3)c12 is lower in “activity change, negative = inhibition” value: 1.75% for the first, -1.91% for the second.

Going from COc1ccc(C2Nc3ccccc3C(=O)N2Cc2cccc3ccccc23)cc1COc1ccc(NC(C)=O)cc1 (stereo not drawn) to Cc1ccc(OCCn2c(CCNC(=O)c3ccccc3F)nc3ccccc32)cc1, the “activity change, negative = inhibition” value rises from 1.06% to 5.6%.

First: O=C1CCCC2=C1C(c1[nH]ncc1Cl)N=C(Nc1nc3ccc(Cl)cc3o1)N2 (stereo not drawn)
Second: Cc1nc(-c2ccc(S(=O)(=O)Nc3ccc(C)c(C)c3)s2)cs1
The “activity change, negative = inhibition” value of the first is lower: -5.23% for the first, 3.06% for the second.

Going from N#CC1=C(NC=NCc2ccccc2)Oc2ccc3ccccc3c2C1c1ccccc1 (stereo not drawn) to O=C(Nc1nnc(-c2ccncc2)s1)Oc1ccc2ccccc2c1, the “activity change, negative = inhibition” value falls from 13.6% to 0.0482%.

Going from N#Cc1c(-c2ccc(OCCOCCOCCNC(=O)CCCC[C@@H]3SC[C@@H]4NC(=O)N[C@@H]43)cc2)no[n+]1[O-] to O=C(COC(=O)CNC(=O)c1ccccc1)Nc1cc(C(F)(F)F)ccc1Cl, the “activity change, negative = inhibition” value rises from -8.4% to -4.1%.

With Cc1c(Br)cc(F)c([S+](=O)([O-])N2CCN([S+](=O)([O-])c3ccc4c(c3)OCCO4)CC2)c1F the “activity change, negative = inhibition” value was 5.41%.
